In general, AC50 refers to the midpoint of the concentration-response curve, whichever way the signal moves.

Read-out in assay [1]: Monokine induced gamma interferon (MIG), CXCL9 (gene 4283)
Kind of assay: BSK_SAg_MIG: BioMAP Diversity Plus: SAg Assay for Monokine induced gamma interferon (MIG) Biomarker Activity (AID 2283092). The settings on record: primary human HUVEC with PBMC; actives raise or lower the signal. The gist of the method: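 ELISA readout of MIG/CXCL9; primary human umbilical vein endothelial cells co-cultured with peripheral blood mononuclear cells; 24 h post-dose; gain/loss fit vs DMSO baseline.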

Read-out in assay [2]: Interleukin-8 (IL8), CXCL8 (gene 3576)
Kind of assay: BSK_SAg_IL8: BioMAP Diversity Plus: SAg Assay for Interleukin-8 (IL8) Biomarker Activity (AID 2283094). The settings on record: primary human HUVEC with PBMC; actives raise or lower the signal. The gist of the method:
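ELISA read-out of IL-8 in a primary human vascular co-culture (umbilical vein endothelium plus PBMC), taken 24 h after compound addition. Values derive from bidirectional fits against DMSO negative controls.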

The nature of assay [3]: BSK_SAg_Proliferation: Cell Proliferation Assessment in the BioMAP Diversity Plus: SAg Assay (AID 2283095).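 Further: relative cell number as total protein by SRB absorbance in sub-confluent culture.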 Particulars: primary human HUVEC with PBMC. The method in brief:
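Cells (endothelium plus PBMC, human primary) were dosed with chemical, cultured 96 h, fixed in 10% TCA and stained with 0.1% SRB. Absorbance at 560 nm gave relative protein, fitted bidirectionally relative to DMSO.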

A short description of assay [4]: BSK_SAg_SRB: Viability Assessment in the BioMAP Diversity Plus: SAg Assay (AID 2283096).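 Further: cells read one day after compound addition; hits may be either gain or loss of signal compared with DMSO.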 Particulars: primary human HUVEC with PBMC. The method in brief: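 Endothelial/PBMC primary human co-culture; compound 24 h; fix 10% TCA, stain 0.1% SRB, A560; protein content as cytotoxicity proxy; bidirectional curve fit, DMSO = baseline.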
Assay [5] can be described thus: BSK_SAg_PBMCCytotoxicity: PBMC Cytotoxicity Assessment in the BioMAP Diversity Plus: SAg Assay (AID 2283093).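 Further: PBMC viability measured as Alamar Blue reduction fluorescence at 546/580 nm; fitted both ways against DMSO so a hit may be loss or gain of signal.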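 On AC50: PBMC superantigen activated with SEB plus TSST-1 one hour after compound addition.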 The settings on record: primary human HUVEC with PBMC. The method in brief:
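Human umbilical vein endothelial cells co-cultured with PBMC; PBMC (75,000/well) pre-treated with compound 1 h, then activated with SEB and TSST-1 (20 ng/mL final each) for 90 h. Alamar Blue added 6 h, fluorescence 546/580 nm; bidirectional fit versus DMSO.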

Assay [6] deals with human CYP2B6, CYP2B6 (gene 1555) (UniProt P20813). Briefly: NVS_ADME_hCYP2B6: NovaScreen (NVS) CYP450-related Enzyme Activity (ADME) Assay for human CYP2B6 (AID 2283101; active means hit-call score of the fitted dose curve at least 0.9, where 1 is the maximum). The method in brief: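 Fluorescence-based enzyme activity of recombinant human CYP2B6, measured 1 h post-dose against acetonitrile vehicle baseline. Screened at a single concentration of 10 uM in duplicate before concentration-response follow-up.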
Sequence of human CYP2B6, CYP2B6 (gene 1555) (P20813 whole entry, looked up): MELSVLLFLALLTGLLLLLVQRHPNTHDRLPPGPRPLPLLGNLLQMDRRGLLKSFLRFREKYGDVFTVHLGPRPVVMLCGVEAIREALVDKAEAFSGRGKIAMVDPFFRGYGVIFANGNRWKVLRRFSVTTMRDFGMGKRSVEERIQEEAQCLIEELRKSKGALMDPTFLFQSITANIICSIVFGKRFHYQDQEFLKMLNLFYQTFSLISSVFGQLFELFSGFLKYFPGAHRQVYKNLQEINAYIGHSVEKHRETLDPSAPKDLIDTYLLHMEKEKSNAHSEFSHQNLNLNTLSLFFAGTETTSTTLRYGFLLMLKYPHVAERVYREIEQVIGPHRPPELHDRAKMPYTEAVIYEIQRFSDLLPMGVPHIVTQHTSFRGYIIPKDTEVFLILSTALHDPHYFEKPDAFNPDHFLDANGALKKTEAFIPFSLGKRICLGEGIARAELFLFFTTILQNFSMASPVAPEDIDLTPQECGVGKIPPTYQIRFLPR

Assay [7] addresses human CYP1A2, CYP1A2 (gene 1544) (UniProt P05177). Kind of assay: NVS_ADME_hCYP1A2: NovaScreen (NVS) CYP450-related Enzyme Activity (ADME) Assay for human CYP1A2 (AID 2283102; active means hit-call score of the fitted dose curve at least 0.9, where 1 is the maximum;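 further: potency for inhibition since loss of fluorescence marks reduced CYP1A2 activity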). The method in brief:
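Enzyme activity of insect-cell-expressed human CYP1A2 measured by fluorescence 0.5 h after compound addition, relative to acetonitrile. Compounds first tested in duplicate at 10 uM, actives followed up in concentration series.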

The target in assay [8] is human CYP2D6, CYP2D6 (gene 1565) (UniProt P10635). Kind of assay: NVS_ADME_hCYP2D6: NovaScreen (NVS) CYP450-related Enzyme Activity (ADME) Assay for human CYP2D6 (AID 2283107; active means hit-call score of the fitted dose curve at least 0.9, where 1 is the maximum). The gist of the method: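 Fluorescence readout of recombinant CYP2D6 (insect-cell derived) activity after 1 h incubation with test chemical. Acetonitrile served as baseline, loss-of-signal direction. Single-concentration duplicate screening at 10 uM preceded concentration-response retesting.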
Sequence of human CYP2D6, CYP2D6 (gene 1565) (P10635 whole entry, looked up): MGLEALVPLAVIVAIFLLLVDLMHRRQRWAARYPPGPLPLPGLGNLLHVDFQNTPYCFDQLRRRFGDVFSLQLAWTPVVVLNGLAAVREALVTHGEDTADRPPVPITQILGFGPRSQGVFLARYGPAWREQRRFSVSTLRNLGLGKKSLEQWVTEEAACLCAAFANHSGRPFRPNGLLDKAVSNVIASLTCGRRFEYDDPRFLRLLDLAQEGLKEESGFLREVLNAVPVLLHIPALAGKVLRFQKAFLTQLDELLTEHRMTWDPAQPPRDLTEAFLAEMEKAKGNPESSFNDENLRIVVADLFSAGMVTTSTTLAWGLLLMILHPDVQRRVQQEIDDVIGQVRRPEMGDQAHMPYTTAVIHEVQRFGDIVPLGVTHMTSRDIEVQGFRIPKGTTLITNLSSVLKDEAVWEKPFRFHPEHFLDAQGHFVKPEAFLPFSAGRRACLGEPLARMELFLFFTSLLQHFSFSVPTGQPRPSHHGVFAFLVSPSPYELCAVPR

Assay [9] deals with human CYP2C9, CYP2C9 (gene 1559) (UniProt P11712). Briefly: NVS_ADME_hCYP2C9: NovaScreen (NVS) CYP450-related Enzyme Activity (ADME) Assay for human CYP2C9 (AID 2283108; active means hit-call score of the fitted dose curve at least 0.9, where 1 is the maximum). The gist of the method: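 Cell-free assay of recombinant human CYP2C9 produced in Sf9 cells, with enzyme activity read by fluorescence intensity 0.75 h after compound addition. Loss of signal versus an acetonitrile negative control indicates inhibition. Primary screen used 10 uM in duplicate; actives were retested in concentration series.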
Sequence of human CYP2C9, CYP2C9 (gene 1559) (P11712 whole entry, looked up): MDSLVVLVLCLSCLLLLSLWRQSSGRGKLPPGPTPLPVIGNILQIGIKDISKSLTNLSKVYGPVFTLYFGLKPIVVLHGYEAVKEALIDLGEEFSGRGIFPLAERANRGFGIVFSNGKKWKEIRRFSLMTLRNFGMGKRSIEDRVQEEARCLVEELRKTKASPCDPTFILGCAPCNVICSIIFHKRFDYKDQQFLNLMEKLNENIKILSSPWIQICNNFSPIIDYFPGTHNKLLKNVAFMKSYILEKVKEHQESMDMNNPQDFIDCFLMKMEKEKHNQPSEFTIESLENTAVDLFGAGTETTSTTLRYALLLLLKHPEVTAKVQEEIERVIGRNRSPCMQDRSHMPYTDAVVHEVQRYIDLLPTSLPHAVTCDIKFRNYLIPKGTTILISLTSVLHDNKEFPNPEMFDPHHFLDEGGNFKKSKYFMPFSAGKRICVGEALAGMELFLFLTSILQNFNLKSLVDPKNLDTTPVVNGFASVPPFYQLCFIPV

For assay [10], the target named is Cytochrome P450 3A4 (Homo sapiens) (UniProt P08684). Kind of assay: NVS_ADME_hCYP3A4: NovaScreen (NVS) CYP450-related Enzyme Activity (ADME) Assay for human CYP3A4 (AID 2283110; active means hit-call score of the fitted dose curve at least 0.9, where 1 is the maximum). The gist of the method: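 Cell-free assay using insect-cell-expressed human CYP3A4 with a fluorogenic substrate; fluorescence intensity was read 0.33 hour after dosing. Loss of signal relative to acetonitrile vehicle indicated inhibition. Primary single-concentration screen at 10 uM, in duplicate, then concentration series.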
Sequence of Cytochrome P450 3A4 (Homo sapiens) (P08684 whole entry, looked up): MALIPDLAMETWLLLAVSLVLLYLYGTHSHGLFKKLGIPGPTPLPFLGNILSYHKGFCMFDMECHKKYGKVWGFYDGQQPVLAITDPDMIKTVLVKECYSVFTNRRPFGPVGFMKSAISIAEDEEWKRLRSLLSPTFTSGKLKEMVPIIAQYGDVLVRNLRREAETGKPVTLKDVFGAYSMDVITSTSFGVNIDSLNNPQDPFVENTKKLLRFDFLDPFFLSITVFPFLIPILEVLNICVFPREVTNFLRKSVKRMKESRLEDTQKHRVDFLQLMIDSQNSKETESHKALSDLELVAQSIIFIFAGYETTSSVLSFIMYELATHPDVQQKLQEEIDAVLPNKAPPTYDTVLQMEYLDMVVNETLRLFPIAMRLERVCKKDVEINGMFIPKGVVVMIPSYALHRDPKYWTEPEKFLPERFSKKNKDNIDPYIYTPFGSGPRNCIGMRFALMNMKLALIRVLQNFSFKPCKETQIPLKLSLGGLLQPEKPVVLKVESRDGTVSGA

For assay [11], the target named is Cytochrome P450 2C19 (Homo sapiens) (UniProt P33261). Briefly: NVS_ADME_hCYP2C19: NovaScreen (NVS) CYP450-related Enzyme Activity (ADME) Assay for human CYP2C19 (AID 2283113; active means hit-call score of the fitted dose curve at least 0.9, where 1 is the maximum;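 further: potency for inhibition seen as loss of fluorescent signal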). The method in brief:
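Compounds first screened in duplicate at 10 uM, then confirmed in concentration series. Insect-cell-expressed human CYP2C19 turned over a fluorogenic substrate, and fluorescence was read after 1 h. Inhibition taken as signal loss relative to acetonitrile.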

For assay [12], the target named is human Caspase 5 (CASP5), CASP5 (gene 838) (UniProt P51878). Briefly: NVS_ENZ_hCASP5: NovaScreen (NVS) Enzymatic Assay for human Caspase 5 (CASP5) (AID 2283137; active means hit-call score of the fitted dose curve at least 0.9, where 1 is the maximum). The method in brief: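 E. coli-derived enzyme, cell-free, 2 h incubation, fluorescence intensity. 25 uM duplicate single-point; hits → concentration series to 50 uM. DMSO baseline, positive/negative controls on every plate.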
Sequence of human Caspase 5 (CASP5), CASP5 (gene 838) (P51878 whole entry, looked up): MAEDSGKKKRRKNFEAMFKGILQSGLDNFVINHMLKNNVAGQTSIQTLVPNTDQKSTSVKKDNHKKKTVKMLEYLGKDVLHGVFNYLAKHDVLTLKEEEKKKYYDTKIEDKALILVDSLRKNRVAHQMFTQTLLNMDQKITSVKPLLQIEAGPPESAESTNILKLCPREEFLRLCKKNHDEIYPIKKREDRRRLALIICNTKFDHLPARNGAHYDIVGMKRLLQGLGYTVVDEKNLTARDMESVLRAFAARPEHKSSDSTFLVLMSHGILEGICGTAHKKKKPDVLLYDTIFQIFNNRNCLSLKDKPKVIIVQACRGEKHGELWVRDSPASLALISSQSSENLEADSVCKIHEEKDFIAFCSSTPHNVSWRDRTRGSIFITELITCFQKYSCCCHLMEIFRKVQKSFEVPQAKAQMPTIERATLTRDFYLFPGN

In assay [13] the target is human Caspase 4 (CASP4), CASP4 (gene 837) (UniProt P49662). Kind of assay: NVS_ENZ_hCASP4: NovaScreen (NVS) Enzymatic Assay for human Caspase 4 (CASP4) (AID 2283143; active means hit-call score of the fitted dose curve at least 0.9, where 1 is the maximum). The gist of the method:
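The cell-free assay used E. coli-expressed enzyme with a fluorogenic substrate, read 2 h after dosing. Signal loss was scored versus DMSO. Screening was in duplicate at 25 uM, then singleton concentration-response up to 50 uM.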

In assay [14] the target is human Acid Phosphatase 1 (ACP1), ACP1 (gene 52) (UniProt P24666). Kind of assay: NVS_ENZ_hACP1: NovaScreen (NVS) Enzymatic Assay for human Acid Phosphatase 1 (ACP1) (AID 2283136; active means hit-call score of the fitted dose curve at least 0.9, where 1 is the maximum). The method in brief:
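Recombinant enzyme expressed in Sf9 cells, tested cell-free; activity read by fluorescence with electrophoretic mobility shift separation of substrate and product, 1.5 h after dosing. Primary screen in duplicate at 25 uM, actives then run in concentration series; loss of signal versus DMSO.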

In assay [15] the target is human AKT serine/threonine Kinase 1 (AKT1), AKT1 (gene 207) (UniProt P31749). Briefly: NVS_ENZ_hAKT1: NovaScreen (NVS) Enzymatic Assay for human AKT serine/threonine Kinase 1 (AKT1) (AID 2283138; active means hit-call score of the fitted dose curve at least 0.9, where 1 is the maximum). The method in brief: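 Recombinant AKT1, specific substrate, cell-free; 1 h; fluorescence intensity/electrophoretic mobility shift. Duplicate single-point 25 uM, then singleton CRC max 50 uM. DMSO = negative control/baseline; signal loss = inhibition.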
Sequence of human AKT serine/threonine Kinase 1 (AKT1), AKT1 (gene 207) (P31749 whole entry, looked up): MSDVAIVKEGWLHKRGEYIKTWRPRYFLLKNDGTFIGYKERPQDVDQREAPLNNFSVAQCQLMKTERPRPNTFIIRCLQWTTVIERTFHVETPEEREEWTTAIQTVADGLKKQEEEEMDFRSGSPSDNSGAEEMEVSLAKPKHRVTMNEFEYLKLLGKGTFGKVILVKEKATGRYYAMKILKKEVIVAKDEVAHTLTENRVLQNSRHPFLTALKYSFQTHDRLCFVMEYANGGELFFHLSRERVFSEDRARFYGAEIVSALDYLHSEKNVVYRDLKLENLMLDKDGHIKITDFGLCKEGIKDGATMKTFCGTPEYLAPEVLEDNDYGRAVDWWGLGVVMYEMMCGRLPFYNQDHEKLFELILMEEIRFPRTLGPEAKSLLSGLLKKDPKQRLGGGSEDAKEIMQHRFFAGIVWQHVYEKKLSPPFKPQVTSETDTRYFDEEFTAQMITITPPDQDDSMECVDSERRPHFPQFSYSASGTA

Assay [16] addresses human CYP1A1, CYP1A1 (gene 1543) (UniProt P04798). Briefly: NVS_ADME_hCYP1A1: NovaScreen (NVS) CYP450-related Enzyme Activity (ADME) Assay for human CYP1A1 (AID 2283100; active means hit-call score of the fitted dose curve at least 0.9, where 1 is the maximum). The method in brief: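 Chemicals were first tested in duplicate at 10 uM, and those passing a 30% inhibition threshold were rerun as concentration series topping at 20 uM. Fluorescence read-out of recombinant enzyme turnover after 1 h, relative to acetonitrile.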

In assay [17] the target is human Beta-secretase (BACE), BACE1 (gene 23621) (UniProt P56817). Kind of assay: NVS_ENZ_hBACE: NovaScreen (NVS) Enzymatic Assay for human Beta-secretase (BACE) (AID 2283140; active means hit-call score of the fitted dose curve at least 0.9, where 1 is the maximum;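 further: hits are inhibitors that reduce fluorescent substrate signal versus DMSO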). The gist of the method:
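Compounds were first tested in duplicate at 25 uM, then actives in concentration series, against recombinant BACE1 from SF9 cells. Enzyme activity was measured by fluorescence intensity 1 hour after dosing, with DMSO as negative control.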

Records with an inconclusive call do not appear. Activity calls are given as the source filed them. How the source made its calls, unless noted: active means hit-call score of the fitted dose curve at least 0.9, where 1 is the maximum; inactive means score below 0.9.

Sequence of human CYP1A2, CYP1A2 (gene 1544) (P05177 whole entry, looked up): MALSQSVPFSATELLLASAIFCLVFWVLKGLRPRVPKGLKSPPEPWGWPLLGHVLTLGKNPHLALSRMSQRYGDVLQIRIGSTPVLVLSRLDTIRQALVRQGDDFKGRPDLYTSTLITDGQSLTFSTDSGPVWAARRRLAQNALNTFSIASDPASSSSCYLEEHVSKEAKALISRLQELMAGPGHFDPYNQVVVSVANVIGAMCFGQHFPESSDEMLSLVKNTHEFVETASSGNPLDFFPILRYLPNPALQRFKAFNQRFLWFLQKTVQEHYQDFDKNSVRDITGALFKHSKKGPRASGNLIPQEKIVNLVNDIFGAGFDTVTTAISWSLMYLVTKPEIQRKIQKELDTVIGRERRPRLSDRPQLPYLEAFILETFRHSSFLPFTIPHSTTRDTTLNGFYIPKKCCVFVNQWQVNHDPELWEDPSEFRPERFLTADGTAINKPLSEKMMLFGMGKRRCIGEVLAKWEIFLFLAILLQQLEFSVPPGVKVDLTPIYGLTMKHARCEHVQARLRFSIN
Sequence of human CYP1A1, CYP1A1 (gene 1543) (P04798 whole entry, looked up): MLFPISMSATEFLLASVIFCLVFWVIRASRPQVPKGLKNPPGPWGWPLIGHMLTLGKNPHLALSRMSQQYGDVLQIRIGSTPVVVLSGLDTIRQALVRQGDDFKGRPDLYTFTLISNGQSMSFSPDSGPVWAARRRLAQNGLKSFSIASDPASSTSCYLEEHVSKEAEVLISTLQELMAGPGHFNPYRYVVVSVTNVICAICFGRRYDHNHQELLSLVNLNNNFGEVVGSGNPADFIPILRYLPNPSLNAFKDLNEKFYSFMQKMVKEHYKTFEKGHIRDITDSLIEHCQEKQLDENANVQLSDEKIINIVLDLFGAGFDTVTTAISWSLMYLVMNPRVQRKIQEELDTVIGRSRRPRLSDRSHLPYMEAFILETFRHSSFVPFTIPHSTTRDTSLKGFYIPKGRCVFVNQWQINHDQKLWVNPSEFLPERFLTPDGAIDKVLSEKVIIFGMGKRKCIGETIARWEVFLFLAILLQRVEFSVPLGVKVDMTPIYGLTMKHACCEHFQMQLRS
Sequence of human Caspase 4 (CASP4), CASP4 (gene 837) (P49662 whole entry, looked up): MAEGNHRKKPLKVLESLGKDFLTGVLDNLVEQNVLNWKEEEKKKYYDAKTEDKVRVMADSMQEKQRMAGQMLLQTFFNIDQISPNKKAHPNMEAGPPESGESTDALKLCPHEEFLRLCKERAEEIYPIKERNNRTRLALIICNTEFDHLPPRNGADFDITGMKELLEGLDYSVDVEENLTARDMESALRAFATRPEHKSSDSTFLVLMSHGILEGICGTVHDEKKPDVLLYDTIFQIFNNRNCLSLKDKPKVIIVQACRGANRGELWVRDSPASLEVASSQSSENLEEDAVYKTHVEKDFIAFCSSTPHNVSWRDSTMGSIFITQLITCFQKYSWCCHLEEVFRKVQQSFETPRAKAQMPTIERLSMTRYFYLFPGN
Sequence of human Beta-secretase (BACE), BACE1 (gene 23621) (P56817 whole entry, looked up): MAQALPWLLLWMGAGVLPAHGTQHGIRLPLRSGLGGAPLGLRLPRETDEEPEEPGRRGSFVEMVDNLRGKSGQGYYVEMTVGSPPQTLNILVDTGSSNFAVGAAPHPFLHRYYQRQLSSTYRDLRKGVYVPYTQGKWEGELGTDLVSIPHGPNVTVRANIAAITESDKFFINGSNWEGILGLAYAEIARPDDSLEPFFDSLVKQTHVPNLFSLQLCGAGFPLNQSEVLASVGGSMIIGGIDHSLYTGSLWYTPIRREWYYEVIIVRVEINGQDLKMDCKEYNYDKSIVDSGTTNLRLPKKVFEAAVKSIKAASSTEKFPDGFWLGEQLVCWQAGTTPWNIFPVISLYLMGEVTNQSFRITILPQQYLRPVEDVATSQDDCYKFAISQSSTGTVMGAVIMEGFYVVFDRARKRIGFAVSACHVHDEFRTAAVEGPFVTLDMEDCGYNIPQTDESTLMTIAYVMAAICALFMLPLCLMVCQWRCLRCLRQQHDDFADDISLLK
Sequence of human Acid Phosphatase 1 (ACP1), ACP1 (gene 52) (P24666 whole entry, looked up): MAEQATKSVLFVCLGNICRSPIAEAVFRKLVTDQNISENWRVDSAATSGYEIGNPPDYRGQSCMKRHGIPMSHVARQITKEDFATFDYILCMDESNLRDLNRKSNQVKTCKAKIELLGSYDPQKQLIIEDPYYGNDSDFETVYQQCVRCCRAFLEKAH

As to `COc1cccc(-c2ccc(/C=C\CN3CCCCCC3)cc2Cl)c1`, the AC50 in assay [1] is 25.8 µM (active); in [2], 25 µM (active); in [4], 27.2 µM (active). Further, the result in assay [3] was inactive.

Regarding `Nc1ccc(Nc2ccccc2)cc1`, the AC50 was 15.7 µM (active) in [1]; 5.36 µM (active) in assay [5]; 8.78 µM (active) in assay [2]; 14 µM (active) in [3]; 4.35 µM (active) in [6]; 15.1 µM (active) in assay [7]. Moreover, the AC50 in [8] is 13.8 µM (active); in assay [9], 16.1 µM (active); in assay [10] it was 7.5 µM (active); in [11], 6.51 µM (active). In addition, the result in assay [4], in assay [12] and in assay [13] was inactive.

In the case of `CCCCC(CC)COC(=O)c1ccc(C(=O)OCC(CC)CCCC)cc1` (stereo not given), the result in assay [1], in assay [5], in [3] and in assay [4] was inactive.

Turning to `Cc1ccc(N)cc1O`, the result in assay [1], in [2], in [4], in assay [14] and in assay [15] was inactive. Further, the AC50 was 9.99 µM (active) in [5]; 8.98 µM (active) in assay [3]; 3.9 µM (active) in assay [8]; 5.95 µM (active) in assay [9]; 7.57 µM (active) in assay [11].

Regarding `Cc1ccc(C)c(O)c1`, the outcome in [5], in assay [2], in assay [3] and in assay [4] was inactive.

With `O=c1n(CC2CO2)c(=O)n(CC2CO2)c(=O)n1CC1CO1` (stereo not given), in [5], the result was inactive. Besides, the AC50 in assay [2] was 20 µM (active); in assay [3], 10.6 µM (active); in [4], 17.5 µM (active).

In the case of `Cc1c(-c2cccnc2)c2ccccc2n1CCCCC(=O)O`, the outcome in assay [1], in [5], in assay [2], in [4] and in assay [17] was inactive. For the same molecule, the AC50 in assay [3] was 20 µM (active); in [16], 4.39 µM (active); in assay [7], 13.9 µM (active).

Regarding `CCCCCCCCCCCCc1ccccc1`, the result in [5], in assay [2], in assay [3] and in assay [4] was inactive.

`CCc1cc(SCc2sc(-c3ccc(C(F)(F)F)cc3)nc2CN2CCN(c3ccc(OC)cc3)CC2)ccc1OCC(=O)O`: the AC50 in assay [1] is 14.1 µM (active); in assay [5], 21.5 µM (active); in assay [2] it was 20 µM (active); in assay [3], 9.97 µM (active); in assay [4] it was 14.2 µM (active); in assay [12] it was 2.35 µM (active). The call in assay [16], in assay [9], in assay [10] and in assay [13] was inactive.

Regarding `CCCN(C1CCN(C(=O)C2CCNCC2)CC1)[C@@H]1CCc2ccc(OC)cc2C1`, the result in assay [5], in assay [2], in [3] and in assay [4] was inactive.
